The campaign covered roughly 4,800 compounds. About 420 (8.8%) showed an effect of 50% or more. What follows is part of a selection rich in strong results, with near analogues and random picks from the rest.
tested on: Plasmodium falciparum; experiment: Confirmatory screen in NF54 nanoGlo assay, in single point, at 2uM, 72h; format: functional, Erythrocyte; details: timepoint 72 hour

| SMILES | % Inhibition [%] |
| --- | --- |
| Cc1ccc(Cc2nc(N3CCCN(C(=O)c4ccc(C)cc4)CC3)c3cnn(-c4ccccc4)c3n2)cc1 | 3 |
| COc1ccc2nc(N3CN(Cc4ccccc4)CN(c4nc5ccc(OC)cc5s4)C3)sc2c1 | 3 |
| O=c1[nH]nc(-c2ccc3ccccc3c2)c2conc12 | 18 |
| Cc1cnc(C2CCC2)n1CCNS(=O)(=O)c1ccccc1 | -4 |
| CC[C@H]1Cn2c(C(=O)NCc3ccc(C)o3)cc3cccc(c32)O1 | -11 |
| O[C@@H](CNCc1ccsc1C(F)(F)F)c1cc(Cl)c2c(c1)OCCO2 | 32 |
| NC(=O)c1ccc(C(F)(F)F)n(CC(=O)N(Cc2ccc(F)cc2)C2CCCCC2)c1=O | -6 |
| CCOc1ccc2ccccc2c1C(=O)Nc1cc(C)nn1-c1nc2c(c(=O)[nH]1)CCC2 | 94 |
| CCn1c(=O)c(N2CCN(C(=O)Nc3cccc(C(F)(F)F)c3)CC2)nc2ccccc21 | -2 |
| CCOC(=O)c1cc(-c2ccccc2)n(NC(=O)COc2ccc(Cl)cc2)c1C | -11 |
| Clc1cccc(CNc2cc(-c3ccco3)n[nH]2)c1 | -7 |
| COC(=O)CN(c1ccccc1)S(=O)(=O)c1ccc2nncn2c1 | -1 |
| O=C1CC(c2cccc(Br)c2)N(S(=O)Oc2ccccc2)c2ccccc21 (centres undefined) | 4 |
| Cc1ccc(CNC(=O)c2csnn2)n1C | -1 |
| Oc1cc(OCc2ccccc2F)ccc1-c1[nH]ncc1-c1ccccc1 | 75 |
| Cn1c(-c2ccc(-c3ccccc3)cc2)cn2cc(-c3cccc(Br)c3)nc12 | 0 |
| Cc1c(C)n(C[C@@H](O)CNC2CCCC2)c2c(Cl)cccc12 | -1 |
| CCOC(=O)c1ncn(C2CCN(C(=O)c3cccc(Cn4ccnc4)c3)CC2)c1N | -3 |
| CN(CC(F)(F)F)S(=O)(=O)c1ccc(C(=O)O)cc1 | -5 |
| CCN1c2cc(C(=O)NCc3ccncc3)ccc2C(=O)N2CCCC[C@H]21 | -2 |
| CC(C(=O)Nc1ncccn1)N1CCCC1Cn1cccn1 (centres undefined) | -4 |
| O=C(NCc1ccco1)[C@H]1CCCN(c2nc3ccccc3n(Cc3ccccc3)c2=O)C1 | 4 |

| SMILES | % Inhibition [%] |
| --- | --- |
| COc1ccc([C@@H]2C=C(c3ccc(Cl)cc3)N=C3NC(NC(=O)c4ccccc4OC)=NN32)cc1 | 97 |
| CCCOc1cc2nc(C(F)(F)F)cc(-c3cccs3)c2cc1OCCC | -4 |
| COc1ccc(C(=O)CN2C=CCC=C2c2nc(-c3ccc(Cl)cc3)cs2)cc1 | 72 |
| CCOc1ccccc1C(=O)Nc1c(-n2cnnc2)nn(C)c1C | 2 |
| Cc1cc(C(=O)Nc2ccc(Br)c(C)n2)no1 | -12 |
| Cc1nnc(NC(=O)[C@H](C)c2ccc(-c3ccccc3)c(F)c2)s1 | -19 |
| Cc1cccc(NC(=O)CS(=O)(=O)Cc2cc(Cl)cc3c2OCOC3)c1C | -10 |
| COc1ccc(-c2cc3n(n2)C[C@@](C)(C(=O)NCc2ccccc2OC)N(c2cccc(OC)c2)C3=O)cc1 | 49 |
| CC(C)Cn1c(C(F)(F)F)cnc1N | 3 |
| CCn1nc(C)c(CN(C)C(=O)c2nn3cccnc3c2Cl)c1C | -2 |
| Cc1cc(=O)n(CC(=O)N2CCC(C)CC2)c(-c2ccc(F)cc2)n1 | -4 |
| O=C(COc1ccc(Cl)cc1)N1CC(n2cnnc2C2CC2)C1 | -7 |
| C[C@@H](CN)N(C)c1ccnc2cc(Br)cnc12 | 98 |
| Cc1cc(C)c2nc(C)cc(Nc3ccc(O)cc3)c2c1 | 87 |
| COc1ccccc1CN1COc2cc3c(cc2C1)OCO3 | 22 |
| Cc1cccc(NS(=O)(=O)c2cc(C(=O)NCc3ccc4c(c3)OCO4)ccc2Cl)c1C | 5 |
| Fc1cccc(Br)c1C1CC(c2cccnc2)Nc2ncnn21 (centres undefined) | -9 |
| COc1ccc(C(=O)Nc2ccc3c(c2)C(=O)Nc2cccnc2O3)cc1OC | 46 |
| O=C(CC1CCOCC1)NCc1ccccn1 | -11 |
| CC(=O)N1CCC(Nc2ccc3c(c2)CCC(=O)N3)CC1 | -17 |
| CCn1nccc1CN(C)C(=O)c1cc(C)c(C)s1 | 5 |
| Fc1cnc(OC2Cc3ccccc3C2)nc1 | 57 |

| SMILES | % Inhibition [%] |
| --- | --- |
| COc1ccc2[nH]c(-c3nnc(Cn4c(C)cc5ccccc54)s3)cc2c1 | 2 |
| O=C(CN1CCC[C@H]1C1CCCC1)NCC1CCCCC1 | 27 |
| CCCNC(=O)CNC(=NC1CC1)NCc1ccccc1C | -3 |
| Cc1nc([C@@H]2CCCN2c2nc(C3CCCC3)ns2)no1 | -6 |
| CCCCC1NC(=O)N([C@@H]2CCC(=O)N[C@H]2c2ccccc2)C1=O (some centres undefined) | 2 |
| Cc1cc(NC(=O)c2ccccn2)n(-c2nc3ccccc3o2)n1 | 88 |
| Cc1cc2ncn([C@@H](C)c3nc(-c4cnccn4)cs3)c2cc1C | 0 |
| CC[n+]1c(C)sc2cc(-c3ccccc3)sc21 | -15 |
| CN1CCC2C(CCN2C(=O)Nc2ccc(Cl)c(C(F)(F)F)c2)C1 (centres undefined) | 2 |
| Cc1ccc(O)c(CNCC2(c3ccccc3Cl)CCOCC2)n1 | 99 |
| CS(=O)(=O)N(CCCC(=O)NCc1ccc2c(c1)OCO2)c1ccc(F)cc1 | -2 |
| O=C(C[C@H]1CCCN1c1ccnc(C2CC2)n1)c1ccco1 | 3 |
| CCN(C(=O)Cn1ncn2nc(-c3cccc4ccccc34)cc2c1=O)c1ccccc1 | 1 |
| CNC(=O)c1cc(N2CCN(c3ncc(C(F)(F)F)cc3Cl)CC2)ccc1NC(=O)c1ccccc1Cl | 7 |
| COc1ccc(CCc2n[nH]c(NC(=O)CCc3c[nH]c4ccccc34)n2)cc1OC | 14 |
| Cc1ccc(/N=C(/Nc2ccc(Br)cc2)c2cc(C(C)(C)C)c(O)c(C(C)(C)C)c2)cc1 | -15 |
| COc1cccc(CC(=O)N2CCc3nc(N4CCC(C)CC4)nc(Oc4ccccc4OC)c3C2)c1 | 45 |
| Cc1ccc([C@@H]2CC(=O)Nc3nc(N4CCN(CCO)CC4)nc(O)c32)cc1 | 2 |
| COc1ccc(-[n+]2c(-c3ccccc3)cn3c2CCC3)cc1 | 77 |
| COc1ccc(NC(=O)CN2N=C(C(=O)Nc3ccc(F)cc3)CCC2=O)cc1 | -7 |
